Compounds with a hit are over-represented: about 3.8% of the library has one in this group of screens.
Smad3 inh = blocks human Smad3 binding to FoxH1 peptide | P84022 | TR-FRET Smad3/Dy647-FoxH1 peptide binding, europium anti-His | hit rate 0.29% among 88,000 | inhibition, % at 25 µM;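 active = compounds that reduce the energy-transfer binding signal between the protein and its labelled peptide by more than half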;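 also: 0% = Smad3 plus labelled peptide maximal FRET and 100% = peptide-only background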
Target sequence (P84022 whole entry, looked up): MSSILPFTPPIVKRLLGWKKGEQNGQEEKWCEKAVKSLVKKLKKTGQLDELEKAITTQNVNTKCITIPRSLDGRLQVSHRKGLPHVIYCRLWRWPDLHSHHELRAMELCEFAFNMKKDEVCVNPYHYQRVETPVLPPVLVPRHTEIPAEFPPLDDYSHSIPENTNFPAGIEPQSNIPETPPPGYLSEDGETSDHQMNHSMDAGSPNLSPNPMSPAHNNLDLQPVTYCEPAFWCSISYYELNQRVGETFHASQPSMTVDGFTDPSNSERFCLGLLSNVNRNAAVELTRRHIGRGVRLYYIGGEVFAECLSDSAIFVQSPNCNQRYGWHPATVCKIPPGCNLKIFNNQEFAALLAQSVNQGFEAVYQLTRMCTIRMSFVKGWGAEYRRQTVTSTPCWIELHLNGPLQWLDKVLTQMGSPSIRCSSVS
ERb coact inh = ER-beta (human) coactivator binding inhibition. Q92731. hit rate 1.3% among 86,000. inhibition, % at 25.6 µM. TR-FRET ER-beta LBD / SRC1-Cy5 peptide binding; receptor agonist-loaded with 1 µM estradiol;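 active = compounds whose percent inhibition of the receptor-coactivator binding signal exceeds about 50% in the single-dose screen, limit read from the data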;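 also: 0% = receptor plus peptide wells without compound and 100% = peptide-only wells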
Candida biofilm = kills Candida albicans biofilms; C. albicans biofilm + clotrimazole, Alamar Blue; inhibition, % at 6 µM; hit rate 0.14% among 85,000;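 active = inhibition above 20%; inactive = inhibition below 20%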;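 also: preformed 24 hr biofilms exposed to compound for 48 hr; 0% = biofilm without compound and 100% = blank killed by clotrimazole plus chlorhexidine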
ERa SRC1 inh = blocks coactivator binding to human estrogen receptor alpha; P03372; TR-FRET ER-alpha LBD / SRC-1 peptide, estradiol-bound; inhibition, % at 25.6 µM; hit rate 1.7% among 86,000; AID 629; in the data active = inhibition above about 50%;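 also: 0% = receptor plus peptide control and 100% = peptide only without receptor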
ERa SRC1 pot = ER-alpha (human) coactivator binding potentiation; P03372; TR-FRET ERalpha-LBD/SRC-Cy5 coactivator binding, 2 h; 100 = basal binding, no effect; coactivator binding (% of control), % at 25.6 µM; hit rate 1.3% among 86,000; in the data active = activity above about 200%;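 also: binding measured in presence of low estradiol as agonist stimulus; 0% = peptide alone without receptor and 100% = receptor with peptide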
MT1-MMP txn act = MT1-MMP promoter transcription activation | HT1080 MT1-MMP promoter luciferase reporter, luminescence, overnight; hits give high values | activation factor at 10 µM | hit rate 0.16% among 86,000 | AID 750;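 active = activation factor of at least 2 for MT1-MMP transcription at 10 µM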
Numbers without * were called inactive; · = not tested or not shown; + = active, no number; [ ] = another dose, or the depositor's remark.

SMILES | Smad3 inh | ERb coact inh | Candida biofilm | ERa SRC1 inh | ERa SRC1 pot | MT1-MMP txn act
O=C(O)c1ccc(N[C@H](c2ccccc2)c2ccc3cccnc3c2O)cc1 | 10 | · | · | · | · | ·
Fc1ccc(Cc2nnc(-c3cccs3)o2)cc1 | 0 | -3 | 24* | -12 | 125 | 1.4
CCCOC(=O)c1cc(-c2ccc(/C=C3/C(=O)N(C)C(=O)C(C#N)=C3C)o2)ccc1Cl | -1 | 67* | 12 | 83*[fluorescence artefact?] | 42 | 1
CCC(c1nnnn1Cc1ccc2c(c1)OCO2)N1CCN(c2ccc(F)cc2)CC1 (configuration not stated) | 7 | 79*[fluorescence artefact?] | 3 | 2 | 103 | 1.2
N/C(=N/O)c1cn([C@H]2O[C@@H](CO)[C@H](O)[C@H]2O)c2ncnc(NO)c12 | 20 | · | · | · | · | ·
CN(Cc1cc(C(C)(C)C)cc(Br)c1O)Cc1cc(C(C)(C)C)cc(Br)c1O | 96* | · | · | · | · | ·
C[C@H]1C2=C3[C@@H](C[C@H]4C(=O)N(c5ccccc5)C(=O)[C@H]4[C@H]3[C@@]3(Cc4ccccc4)C(=NCCc4c[nH]c5ccccc45)OC(=O)N3C2=O)[C@H]2C(=O)N(c3ccccc3)C(=O)[C@H]21 | · | · | · | · | · | 1.2
CCn1c(COc2ccccc2C)nc2ccccc21 | 0 | -17 | 6 | -11 | 120 | 1.7
COc1cc(O)c2c(O)c3c(c4c2c1[C@]1(C4)C(C)=CCCC1(C)C)[C@H](O)[C@@]1(O)CC(=O)C(C(N)=O)=C(O)[C@]1(O)C3=O | 46 | · | · | · | · | ·
C=C(C)COc1ccc(-c2nc(N)nc(C)c2Oc2ccccc2OC)c(O)c1 | 13 | 59*[fluorescence artefact?] | 6 | 29 | 286*[fluorescence artefact?] | 1
CCn1c2ccc(OC)cc2c2nc3ccccc3nc21 | 3 | -17 | 3 | -14 | 96 | 1.1
Cc1nn(-c2ccccc2)c2sc(C(=O)C(C#N)c3ccccn3)cc12 (configuration not stated) | -1 | 93*[fluorescence artefact?] | 13 | 79*[fluorescence artefact?] | 23 | 1.1
COc1ccc(-c2nnc(-c3cc4c(ccc5ccccc54)oc3=O)o2)cc1 | -2 | 20 | 4 | 52* | 120 | 1.2
COC(=O)c1ccc2c(=O)n(CCCCCC(=O)NCc3ccccc3)c(=O)[nH]c2c1 | 2 | 52*[fluorescence artefact?] | 5 | 85*[fluorescence artefact?] | 72 | 1.1
O=C(O)c1ccccc1/C=N/N=C1c2ccccc2-c2ccccc21 | 62* | · | · | · | · | ·
CCOC(=O)C1=C(C)N(CCCC(=O)NCCn2c(-c3ccccc3)cc(C(=O)OC)c2C)C(=O)NC1c1ccc([N+](=O)[O-])cc1 (configuration not stated) | · | · | · | · | · | 1.2
N[C@@H](CSC1(c2ccc(Cl)cc2)c2ccccc2-c2ccccc21)C(=O)O | -9 | · | · | · | · | ·
CC1=C(C(=O)OC(C)C)C(c2ccc(F)cc2)NC(=O)N1 (configuration not stated) | -9 | -1 | -1 | 2 | 109 | 1.2
CCCCCn1c(=O)[nH]c2cc(C(=O)NCc3ccc4c(c3)OCO4)ccc2c1=O | -10 | 49 | -5 | 61*[fluorescence artefact?] | 141 | 1.2
O=S(=O)(Nc1ncnc2sc3c(c12)CCC3)c1ccc2ccccc2c1 | 0 | 53* | -4 | 38 | 59 | 1.1
CCOC(=O)C1=C(C)NC(=O)NC1c1ccc(OC(=O)c2ccco2)cc1 (configuration not stated) | 7 | -3 | 6 | -4 | 108 | 1.3
C/C(=C\c1ccc(Cl)cc1)C(C)(C)C(=O)O | 3 | · | · | · | · | ·
Nc1ccc2nc(-c3ccc(Cl)cc3)[nH]c2c1 | 13 | 44 | -3 | 87*[fluorescence artefact?] | 72 | ·
CN(C)CCCNc1ncnc2nc[nH]c12 | 9 | · | · | · | · | ·
Cc1cc(NC(=O)CSc2nc3c(sc4ccccc43)c(=O)n2CCCN2CCOCC2)n[nH]1 | -10 | -7 | 8 | 6 | 81 | 1.1
SMILES | Smad3 inh | ERb coact inh | Candida biofilm | ERa SRC1 inh | ERa SRC1 pot | MT1-MMP txn act
O=C(CSc1nc2ccccc2c(=O)[nH]1)c1ccc(O)c(O)c1 | 5 | 66* | -2 | 59*[fluorescence artefact?] | 65 | 1.1
COc1ccc(OC)c(NC(=O)COC(=O)c2ccc(-n3cnnn3)cc2)c1 | -2 | 9 | 7 | 35 | 110 | 1.1
COc1cccc(Cn2c(NCc3ccco3)nc3c2c(=O)n(C)c(=O)n3C)c1 | 7 | 0 | 5 | -5 | 93 | 0.9
NC(=O)[C@H]1CCCN1Cc1ccc2c(c1)OCO2 | 6 | · | · | · | · | ·
CC(=NCC(=O)O)c1ccccc1 | 3 | · | · | · | · | ·
N#Cc1c(SCC(N)=O)nc2c(c1-c1ccc(OCc3ccccc3)cc1)CCCC2 | -124 | -7 | 3 | -13 | +[fluorescence artefact?] | 1.3
Cc1ccc(NC(=O)/C(=C/c2cccc([N+](=O)[O-])c2)NC(=O)C2CCCCC2)c(C)c1 | -5 | 28 | 6 | 55* | 64 | 1

Screening data from PubChem.
